Source: PubChem BioAssay (NCATS)
Results filed as inconclusive are left out. Activity calls are given as the source filed them. The call rests on the fitted dose curve; in most records, active means well fitted inhibition curve with a large enough effect; inconclusive means small, poorly fitted or top-dose-only effect; inactive means flat fitted curve, though single readings scatter.

Molecular target: Calcium and integrin-binding protein 1 (Homo sapiens) (UniProt Q99828)
Assay: Primary qHTS for Identification of Calcium Integrin Binding Protein 1 (CIB1) Competitor (AID 1508620);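 further: GST tagged CIB1 binding a fluorescein labelled alphaIIb integrin peptide tracer; top concentration of the series differs between compounds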
Settings: CIB1-GST / FITC-alphaIIb peptide fluorescence polarization; series mostly up to 114 µM; activity change, negative = inhibition: at the top concentration
Outline: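 Fluorescence polarization competition: CIB1-GST (1 uM final) preincubated with compound 15 min at room temperature, then FITC-labeled alphaIIb peptide (100 nM final) added for another 15 min. Polarization read at Ex 480/Em 540.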
On the % scale 0 is the no-effect control and ±100 the full control effect.

Calcium and integrin-binding protein 1 (Homo sapiens), sequence (Q99828 whole entry, looked up): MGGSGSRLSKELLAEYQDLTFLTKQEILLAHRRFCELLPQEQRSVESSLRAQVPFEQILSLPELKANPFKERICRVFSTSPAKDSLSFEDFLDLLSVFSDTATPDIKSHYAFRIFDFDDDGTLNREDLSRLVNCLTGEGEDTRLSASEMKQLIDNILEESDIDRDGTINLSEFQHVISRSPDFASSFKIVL

Row | SMILES | activity change, negative = inhibition | Potency
1 | CC(C)(C)OC(=O)n1c2ccsc2c2cnn(Cc3ccccc3F)c(=O)c21 | -2.96% (inactive) | –
2 | O=C(Nc1ccccn1)c1sc2ccc([N+](=O)[O-])cc2c1Cl | -2.69% (inactive) | –
3 | Cc1ccc2nc3sc(C(=O)Nc4ccncc4)cc3cc2c1 | -1.51% (inactive) | –
4 | Cc1ccc2nc3sc(C(=O)N4CCCCC4)cc3cc2c1 | 0.836% (inactive) | –
5 | O=[S+]([O-])(c1ccc2c(c1)OCCO2)N1CCN([S+](=O)([O-])c2c(F)cc(F)cc2Br)CC1 | 4.34% (inactive) | –
6 | Cn1cc(P(=O)(c2ccccc2)c2ccccc2)c2ccccc21 | -1.3% (inactive) | –
7 | Cc1ccnc(NC(=S)N2CCN(c3cccc([N+](=O)[O-])c3)CC2)c1 | -15.1% (inactive) | –
8 | Fc1ccc(Nc2nc(-c3ccnc(C(F)(F)F)c3)nc3ccccc23)cc1F | 0.738% (inactive) | –
9 | CCC1CCC2(C1)N=C(Nc1nc3ccccc3o1)NC1=C2C(=O)CCC1 (stereo not given) | – | inactive
10 | COc1cc(OC)cc(N2CCN(C(=S)Nc3cc(C)cc(C)n3)CC2)c1 | -2.1% (inactive) | –
11 | O=C1Cc2cc(S(=O)(=O)N3CCN(c4ccc([N+](=O)[O-])cc4)CC3)ccc2N1 | -2.78% (inactive) | –
12 | CCOC(=O)CCC(=O)Nc1ncnc2c1C(c1ccccc1)c1c(ccc3ccccc13)O2 (stereo not given) | 2.76% (inactive) | –
13 | O=C(Cc1ccccc1)Nc1sc2c(c1C(=O)Nc1cccc(Cl)c1)CCCC2 | 2.91% (inactive) | –
14 | COc1ccc(C2=Nn3c(nnc3-c3cccc(OC)c3OC)SC2)cc1 | -2.01% (inactive) | –
15 | O=C1Nc2cccc(Cl)c2/C1=C\c1cc(Cl)c(O)c(Cl)c1 | -8.16% (inactive) | –
16 | Cc1cc2c(s1)c1cnn(Cc3cccc4cccnc34)c(=O)c1n2C | -1.07% (inactive) | –
17 | Fc1cnc(-c2ccccc2C(F)F)nc1NCc1ccc(-c2ccn[nH]2)cc1 | -0.0787% (inactive) | –
18 | Cc1cc(C)nc(NC(=S)N2CCN(c3ccc4cnccc4c3)CC2)c1 | -1.09% (inactive) | –
19 | CC(C)(C)N=Cc1c(-c2ccccc2)no[n+]1[O-] | 0.344% (inactive) | –
20 | O=C1CCCC2=C1C(c1cccc(F)c1)N=C(Nc1nc3ccccc3o1)N2 (stereo not given) | -3.92% (inactive) | –

Row | SMILES | activity change, negative = inhibition | Potency
21 | N#Cc1ccccc1OC1=NS(=O)(=O)c2ccccc21 | 3.75% (inactive) | –
22 | CC1=C(C(=O)Nc2nc3ccccc3s2)C2(CCCC2)N=C(Nc2nc3ccccc3o2)N1 | -0.823% (inactive) | –
23 | CCOc1ccc(C(=O)Oc2ccc(-c3nc4ccccc4[nH]3)cc2)cc1 | -0.0049% (inactive) | –
24 | CSc1ccccc1-c1ccc(Nc2nc(-c3ccncc3)nc3ccccc23)cc1F | 6.31% (inactive) | –
25 | Cc1ccccc1N(C)C1=N[S+](=O)([O-])c2ccccc21 | -6.57% (inactive) | –
26 | CC(C)(C)OC(=O)NCCOCCOCCOCCn1ncc2c1CCCC2NC(=O)c1ccccn1 (stereo not given) | -2.14% (inactive) | –
27 | Cc1cc(NS(=O)(=O)c2ccc(NC(=O)Cc3ccc(Cl)cc3)cc2)no1 | -8.01% (inactive) | –
28 | COc1cccc(C2c3c(ncn(-c4ccc(F)cc4)c3=N)Oc3ccc4ccccc4c32)c1 (stereo not given) | 6.17% (inactive) | –
29 | COc1ccc(-c2nc3ccccc3c(=O)n2Cc2ccccc2)cc1COc1ccc(NC(C)=O)cc1 | 4.9% (inactive) | –
30 | O=S(=O)(c1ccc(O)c2ncccc12)N1CCCCC1 | -16% (inactive) | –
31 | COc1ccc(C2=Nn3c(nnc3-c3ccccc3O)SC2)cc1OC | -9.78% (inactive) | –
32 | CC1=C(C(=O)Nc2ccc(Cl)cc2)C(c2ccccc2Br)N=C(Nc2nc3ccccc3o2)N1 (stereo not given) | 0.736% (inactive) | –
33 | CC(=O)N1CCN(c2ccc(NCc3ccc(-c4ccc(Br)cc4)o3)cc2)CC1 | -4.01% (inactive) | –
34 | N#CNC(=O)c1ccc(-n2cccc2/C=C2\NC(=O)N(CC(=O)Nc3cccc(F)c3)C2=O)cc1 | 6.07% (inactive) | –
35 | N#Cc1c(-c2cccc([N+](=O)[O-])c2)no[n+]1[O-] | -7.22% (inactive) | –
36 | CCC(=O)NC(c1cc(Cl)c2ccccc2c1O)C1CC1 (stereo not given) | 1.07% (inactive) | –
37 | CC(C)(C)OC(=O)Nc1ncnc2c1C(c1ccccc1)c1c(ccc3ccccc13)O2 (stereo not given) | 4.97% (inactive) | –
38 | COc1cccc(CNc2ccc(S(=O)(=O)Nc3cccs3)cc2)c1O | -1.7% [at 30.2 µM] (inactive) | –
39 | Cc1ccc(OCCn2c(CCNC(=O)c3ccc4cc[nH]c4c3)nc3ccccc32)cc1 | 4.86% (inactive) | –
40 | COc1ccc(C2Nc3ccccc3C(=O)N2Cc2ccc(Cl)cc2)cc1COc1ccc(NC(C)=O)cc1 (stereo not given) | 3.44% (inactive) | –
